# Reference: PubChem BioAssay (NCATS)
# Records with an inconclusive call do not appear. Values without a mark were called inactive. The source made the active and inactive calls. Calls follow the shape of the dose curve; as a rule, active = well fitted inhibition curve with a large enough effect in the repeat runs; inconclusive = weak or mixed curves; inactive = no such curve, though single readings can be large or run the other way.
# Biological target: Cytochrome P450 2C9 (Homo sapiens) (UniProt P11712)
# Assay: Cytochrome P450 family 2 subfamily C member 9 (CYP2C9) small molecule antagonists: luciferase biochemical (cell-free) qHTS assay (AID 1645842); also: nearly all actives have a fitted effect of over 55% in size
# Conditions: P450-Glo CYP2C9 enzyme assay, luciferin luminescence; series mostly up to 57.4 µM
# In short: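 P450-Glo CYP2C9 system: proluciferin substrate with enzyme in mix containing 0.4% BSA, 10 min at room temperature, then NADPH regeneration solution added and incubated 1 h at 37C. Detection reagent stopped reaction; luminescence read after 20 min as RLU.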
# % is scaled to controls: 0 for no effect and ±100 for the full control effect; potency is read from the fitted curve at half-maximal effect.
# Cytochrome P450 2C9 (Homo sapiens), sequence (P11712 whole entry, looked up): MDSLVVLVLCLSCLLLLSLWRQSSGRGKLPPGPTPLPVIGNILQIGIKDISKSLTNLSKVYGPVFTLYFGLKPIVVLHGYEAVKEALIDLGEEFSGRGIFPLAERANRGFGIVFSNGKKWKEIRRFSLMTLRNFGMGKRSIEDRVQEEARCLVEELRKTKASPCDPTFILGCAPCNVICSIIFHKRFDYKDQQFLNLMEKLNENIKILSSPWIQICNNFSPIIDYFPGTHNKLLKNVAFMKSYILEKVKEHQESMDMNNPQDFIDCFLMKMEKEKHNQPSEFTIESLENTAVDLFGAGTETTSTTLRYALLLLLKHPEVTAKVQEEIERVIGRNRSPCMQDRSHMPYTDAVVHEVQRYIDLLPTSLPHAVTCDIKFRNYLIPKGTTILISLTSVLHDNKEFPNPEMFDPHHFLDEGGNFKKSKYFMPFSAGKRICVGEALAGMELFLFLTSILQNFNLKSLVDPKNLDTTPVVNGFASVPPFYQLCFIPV
Structure (SMILES),Potency,"activity change, negative = inhibition"
CN(C)C(=O)Nc1cccc(-c2ccc(N(C)C)cc2)c1,23.9 µM (active),–
O=C1c2ccc(Nc3ccc(F)cc3F)cc2CCc2ccc(OCC(O)CO)cc21 (stereo not given),6.01 µM (active),–
COc1ccc(C2(CNC(=O)c3ccc(NC(=O)c4ccco4)cc3)CCOCC2)cc1,inactive,–
CN(c1ccc(NC(=O)Nc2ccccc2)cc1)S(=O)(=O)c1cnn(-c2ccc(F)cc2)c1,0.425 µM (active),–
C=CC(=O)Nc1cc(-n2c(=O)ccc3cnc4ccc(-c5ccc(NS(C)(=O)=O)cc5)cc4c32)ccc1C,1.51 µM (active),–
CCN1C(C)(C)CC(Oc2ccc(C(=O)Nc3ccc(NC(=O)Nc4cc(C(C)(C)C)on4)cc3)nc2)CC1(C)C,inactive,–
O=C(Nc1ccc(C(O)(C(F)(F)F)C(F)(F)F)cc1)c1ccc(C(F)(F)F)cc1,10.7 µM (active),–
Clc1ccc(Cn2c(Cc3ccccc3)nc3ccccc32)cc1,9.52 µM (active),–
Cc1cc(N2CCOCC2)ccc1Nc1nc(NC2CCCCC2)c2[nH]cnc2n1,13.5 µM (active),–
CC(=O)N1CCN(CCOc2ccc(C3CCN(C4=Nn5c(nnc5C(F)(F)F)CC4)CC3)cc2)CC1,12 µM (active),–
CCCc1cc(C)[nH]c(=O)c1CNC(=O)c1cc(-c2ccnc(N3CCN(C)CC3)c2)cc2c1cnn2C(C)C,13.5 µM (active),–
O=C(NC1(c2ccccc2)CC1)c1c(CN2CCC(N3CCCCC3)CC2)c(-c2cccc(C(F)(F)F)c2)nc2cc(Br)ccc12,23.9 µM (active),–
CC#CC(=O)Nc1ccc2ncnc(Nc3cccc(Br)c3)c2c1,inactive,–
CC[C@H]1CN(c2nc(N)c(C(N)=O)nc2Cl)CCN1C1CCN(Cc2ccc(Cl)cc2)CC1,7.56 µM (active),–
O=C1NC(=O)C(c2cnc3ccccn23)=C1c1cn2c3c(cc(F)cc13)CN(C(=O)N1CCCCC1)CC2,12 µM (active),–
COc1ccc(Oc2c(Cl)cnn(-c3cc(C)cc(C)c3)c2=O)cc1,12 µM (active),–
Clc1ccc(Nc2nc3ccccc3c3nc(C4CCCCC4)[nH]c23)cc1Cl,6.01 µM (active),–
C=CC(=O)Nc1cccc(Nc2nc(Nc3ccc(OCCOC)cc3)ncc2F)c1,3.38 µM (active),–

Structure (SMILES),Potency,"activity change, negative = inhibition"
COc1ccccc1N1CCN(CC[C@@](C)(C(=O)C2CCCCC2)c2ccccc2)CC1,8.49 µM (active),–
N#Cc1ccc(COC[C@H]2O[C@@H](n3c(NCc4ccc(Cl)c(Cl)c4)nc4c(N)ncnc43)[C@H](O)[C@@H]2O)cc1,10.7 µM (active),–
O=C(NCCCn1ccnc1)c1cc(-c2ccco2)on1,9.52 µM (active),–
COc1cc(CN(CCN)C(=O)c2cccs2)ccc1OCc1ccccc1,10.7 µM (active),–
CCOc1ccc(S(=O)(=O)N2CCCCCC2)c2ccccc12,7.56 µM (active),–
CCCc1cc(C)[nH]c(=O)c1CNC(=O)c1cc(-c2ccc(N3CCN(C(C)C)CC3)nc2)cc2c1cnn2C(C)C,10.7 µM (active),–
CNC1CN(c2ccc3c(=O)c(C(=O)O)cn(-c4nccs4)c3n2)CC1OC (stereo not given),–,4.23% [at 11.5 µM]
Cc1cc(F)ccc1[C@H]1C[C@@H](N2CCN3C(=O)CC[C@H]3C2)CCN1C(=O)N(C)[C@H](C)c1cc(C(F)(F)F)cc(C(F)(F)F)c1,10.7 µM (active),–
CCCC(Nc1nc(-c2ccc(NC(=O)NCC)c(OC)c2)ncc1C)c1cccnc1 (stereo not given),0.239 µM (active),–
CN(C)Cc1ccc(-c2cnn3c(-c4cccc(NC(=O)c5cccc(C(F)(F)F)c5)c4)ccnc23)cc1,7.56 µM (active),–
C=CC(=O)Nc1cccc(Nc2nc(Nc3ccc(NC4CN(CCF)C4)cc3OC)ncc2C(F)(F)F)c1,0.268 µM (active),–
N#Cc1cnc2c(Cl)cc(NCc3cn(CCN4CCCCCC4)nn3)cc2c1Nc1ccc(F)c(Cl)c1,3.38 µM (active),–
CCOc1cc(C(C)(C)C)ccc1C1=N[C@@](C)(c2ccc(Cl)cc2)[C@@](C)(c2ccc(Cl)cc2)N1C(=O)N1CCN(CC(=O)N2CCOCC2)CC1,21.3 µM (active),–
CC(C)(O)C(=O)N1CCN(c2ccc(C(F)(F)F)c(C3=C(c4c[nH]c5ccccc45)C(=O)NC3=O)c2)CC1,3.79 µM (active),–
CCCCC1CCN(CCCN2C(=O)CCc3ccccc32)CC1,inactive,–
C[C@@H](NC(=O)C(=O)c1c[nH]c2ccc([N+](=O)[O-])cc12)c1ccccc1,inactive,–
O=C(Nc1cccnc1)c1cc(-c2ccnc(F)c2)ccc1OCc1ccccc1,1.51 µM (active),–
